Screening results: PubChem BioAssay, National Center for Advancing Translational Sciences (NCATS)
An excerpt weighted towards active compounds, which were near 7.4% of everything screened.
SMN2 splice enh: qHTS Assay for Enhancers of SMN2 Splice Variant Expression | HEK293 SMN2-luciferase splicing reporter, luminescence, 30-36 h | Potency, µM (series often up to 46.1 µM), for inactives: at the highest dose activity change, positive = activation, usual class: activators | hit rate 2.8% among 210,000 | AID 1458, 2008; note: % of control where 0% means no effect; nearly all actives have a fitted effect of over 55% in size
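HEK293 cells carry an SMN2 […]–luciferase reporter in which exon 7 inclusion puts luciferase in frame. Cells were plated 10-12 h before compound addition, then incubated 30-36 h at 37C. ONE-Glo luminescence was read; sodium butyrate at 4.5 mM final served as control.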
ELG1 genotox: qHTS screen for small molecules that induce genotoxicity in human embryonic kidney (HEK293T) cells expressing luciferase-tagged ELG1; Potency, µM (series often up to 46 µM), inactives show at the top dose activity change, positive = activation, most hits filed as activators; hit rate 1.3% among 330,000; HEK293T ELG1-luciferase reporter, luminescence, 16 h; note: % of control where 0% means no effect; nearly all actives have a fitted effect of over 60% in size
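After overnight (16 hr) compound treatment at 37 °C, ELG1-luciferase HEK293T cells were lysed with ONE-Glo; luminescence quantified 30 min later at room temperature.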
FLuc counter: qHTS profiling assay for firefly luciferase inhibitor/activator using purifed enzyme and Km concentrations of substrates (counterscreen for miR-21 project) | Luciferin 4-monooxygenase (Photinus pyralis), P08659 | purified FLuc, Km substrates, luminescence inhibition | Potency, µM (series often up to 57.5 µM), without a hit: at the top dose activity change, negative = inhibition, actives largely listed as inhibitors | hit rate 6.9% among 360,000 | AID 588342, 2011;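 note: plate controls were vehicle for no effect and reference inhibitor for full effect; nearly all actives have a fitted effect of over 55% in size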
Target sequence (P08659 whole entry, looked up): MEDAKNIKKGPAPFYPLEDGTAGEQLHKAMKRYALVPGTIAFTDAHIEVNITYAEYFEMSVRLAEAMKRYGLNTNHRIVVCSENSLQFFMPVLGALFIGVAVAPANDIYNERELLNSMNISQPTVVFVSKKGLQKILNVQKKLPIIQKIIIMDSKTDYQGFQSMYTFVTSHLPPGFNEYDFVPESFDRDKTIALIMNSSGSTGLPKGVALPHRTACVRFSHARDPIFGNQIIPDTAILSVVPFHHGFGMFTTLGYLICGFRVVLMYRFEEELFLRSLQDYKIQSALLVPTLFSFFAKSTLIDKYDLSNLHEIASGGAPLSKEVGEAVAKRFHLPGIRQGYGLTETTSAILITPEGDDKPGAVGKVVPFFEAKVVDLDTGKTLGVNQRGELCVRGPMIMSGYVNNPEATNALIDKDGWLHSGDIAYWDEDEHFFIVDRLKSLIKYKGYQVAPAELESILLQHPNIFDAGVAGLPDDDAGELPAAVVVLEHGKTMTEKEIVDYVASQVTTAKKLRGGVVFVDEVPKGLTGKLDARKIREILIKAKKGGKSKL
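Purified P. pyralis luciferase, 10 nM final, with Km-level 10 uM D-luciferin and 10 uM ATP in 50 mM Tris acetate pH 7.5, 10 mM Mg acetate, 0.01% Tween-20, 0.05% BSA; 6-point qHTS titration about 60 µM downward; luminescence read.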
NPC1 prom act: qHTS Assay for NPC1 Promoter Activators; Potency, µM (highest dose often 9.22 µM), without a hit: at the top dose activation, actives largely listed as activators; hit rate 2.4% among 320,000; Huh7 NPC1 promoter luciferase reporter, 24 h; note: % of control where 0% means no effect; nearly all actives have a fitted effect of over 60% in size
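In 1536-well qHTS, Huh7 cells harboring an NPC1 promoter–luciferase construct received compound for 24 h; activation was quantified by luminescence following luciferase reagent addition.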
Rab9 prom act: qHTS Assay for Rab9 Promoter Activators; Potency, µM (titrated, usually from 9.22 µM), for the others: at the top dose activation, negative = inhibition, usual class: activators; hit rate 2.8% among 320,000; Huh7 Rab9 promoter-luciferase reporter, luminescence, 24 h; note: % of control where 0% means no effect; nearly all actives have a fitted effect of over 60% in size
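Quantitative HTS format; Huh7 Rab9-luciferase reporter cells (1500/well) receive compound 2 h post-plating, incubate 24 h at 37 °C, then get luciferase reagent for 10 min before luminescence reading.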
* = called active by the depositor; ? = inconclusive; · = no result shown; [ ] = remark or other dose. Calls come from the whole dose curve; as a rule, active = well fitted curve in the direction sought with a large enough effect; inconclusive = small, poorly fitted or top-dose-only effect, or another doubt; inactive = no such curve, though single readings can be large; an effect the other way counts as inactive or inconclusive. Potency is the fitted concentration of half-maximal effect.

SMILES	SMN2 splice enh	ELG1 genotox	FLuc counter	NPC1 prom act	Rab9 prom act
COc1ccc(CNC(=O)Nc2cccc(Cl)c2)cc1	·	?	?	2.5µM*	?
CCOC(=O)NC(=O)CSc1nc(-c2ccc(C)c(C)c2)cn1-c1ccccc1	-18%	?	17µM*	?	2.2µM*
CCN(CC(=O)Nc1c(F)cccc1F)C(=O)/C=C/c1ccc(C)cc1	·	?	19µM*	?	?
COc1ccc(C(=O)NCCSC2CCCCC2)cc1	16µM*	?	13µM*	?	?
COc1ccccc1NC(=O)Nc1nc(CC(=O)Nc2cc(F)ccc2F)cs1	·	-6%	?	1%	0%
COc1ccc(OCc2cccc(C(=O)Nc3cc(C)on3)c2)cc1	0.2µM*	?	3.8µM*	0.1µM*	0.1µM*
COc1ccc(OCC(=O)Nc2nc3cc4c(cc3s2)OCCO4)cc1	·	-2%	·	·	·
C[N+](C)(C)CCN[N@@+]1(C)CCCc2ccccc21	0%[9.22 µM]	·	·	·	·
O=c1[nH]c(/C=C/c2ccccc2Cl)nc2ccccc12	·	2.1µM*	0.85µM*	?	0.4µM*
CCC(CO)Nc1ncnc2c1cnn2-c1ccc(OC)cc1 (stereo not drawn)	10µM*	2.6µM*	6.7µM*	1µM*	1µM*
Cc1ccc(Nc2cc(C)nc(-c3ccccc3)n2)cc1	·	?	21µM*	?	?
CC(=O)COc1ccc2cc(-c3ccccc3)c(=O)oc2c1	·	?	?	1.1µM*	1µM*
CN(C)c1ccc(NC(=O)Nc2csc3ccccc23)cc1	·	?	2.7µM*	30%	?
C=CC1=C2C=C(C3CC3)N(CCOC)C=C2C(=O)C(C)(OC(=O)c2ccco2)C1=O (stereo not drawn)	11%[9.22 µM]	·	·	·	·
O=C(CSCc1ccc(Cl)cc1)Nc1ccc2c(c1)OCO2	2%	0%	?	1%	-5%
COc1ccc(/C=C2\SC(=S)N(CCCC(=O)Nc3ccc(O)cc3)C2=O)cc1	·	-1%	?	-10%	-17%
O=C(Nc1cccc([N+](=O)[O-])c1)Nc1ccc2c(c1)CCC2	·	-1%	?	?	?
Cc1ccc(S(=O)(=O)N2CCN(C(=O)c3ccccc3OCc3c(C)noc3C)CC2)cc1	·	5%	11%	-3%	2%
Cc1ccc2oc(=O)c3cnn(CC(=O)N4CCN(c5cc(Cl)ccc5C)CC4)c3c2c1	-16%	·	2%	·	·
Oc1ccc(/C=N\Nc2nncc(-c3ccccc3)n2)cc1	·	?	?	-6%	-8%
Cc1cccc(-n2c(CNC(=O)c3cccc(F)c3)nnc2SCC(=O)Nc2ccccc2F)c1	-14%	·	-1%	·	·
O=C(/C=C/c1ccccc1)c1ccc2c(c1)OCCCCO2	?	?	0.38µM*	1µM*	1.1µM*
CCCCN(C)c1ncnc2c1cnn2-c1cccc(Cl)c1	·	·	2.7µM*	·	·
O=C(N/N=C/c1ccco1)c1ccc(Br)o1	3%	3%	-11%	-3%	-2%
Cc1ccc2c(CC(=O)N(Cc3cccc(Cl)c3)C3CCS(=O)(=O)C3)coc2c1 (stereo not drawn)	8%	·	-17%	·	·
SMILES	SMN2 splice enh	ELG1 genotox	FLuc counter	NPC1 prom act	Rab9 prom act
Cc1ccc(-c2nc3ccc(Cl)cn3c2Nc2ccc3c(c2)OCCO3)s1	5µM*	·	?	·	·
O=C(N/N=C\c1cccc(O)c1)c1ccncc1	-3%[9.22 µM]	·	·	·	·
CC(=O)Nc1cccc(NC(=O)Nc2ccc(C)c(Cl)c2)c1	?	6%	2.1µM*	10%	30%
Cc1sc2nc(-c3cccnc3)nc(Cl)c2c1-c1ccccc1	?	11%	17µM*	?	17%
COc1ccc(C(=O)/C=C2/c3ccccc3CC(C)(C)N2C)cc1	-15%	9%	5.4µM*	-34%	-14%
O=c1[nH]c(CSc2ccccn2)nc2c1oc1ccccc12	1µM*	?	2.7µM*	3.5µM*	0.79µM*
O=C(Nc1cccc(F)c1)N1CC[C@@]2(CCCN(C(=O)c3csnn3)C2)C1	-16%	·	·	·	·
COc1cc(OC)cc(C(=O)Nc2cccc(-c3ccc(N4CCOCC4)nn3)c2)c1	·	?	1.5µM*	?	?
CCOC(=O)c1ccc(NC(=O)CSc2nnc(CNC(=O)c3ccc(OC)cc3)n2CC)cc1	8%	·	15µM*	·	·
